Values without a mark were called inactive. The source made the active and inactive calls.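 How the source made its calls: active means mean inhibition above 46.68%, the untreated control wells mean plus 3 SD; inactive means the rest.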

Sequence of Nuclear receptor coactivator 1 (Homo sapiens) (Q15788 whole entry, looked up, the tested form may be a part): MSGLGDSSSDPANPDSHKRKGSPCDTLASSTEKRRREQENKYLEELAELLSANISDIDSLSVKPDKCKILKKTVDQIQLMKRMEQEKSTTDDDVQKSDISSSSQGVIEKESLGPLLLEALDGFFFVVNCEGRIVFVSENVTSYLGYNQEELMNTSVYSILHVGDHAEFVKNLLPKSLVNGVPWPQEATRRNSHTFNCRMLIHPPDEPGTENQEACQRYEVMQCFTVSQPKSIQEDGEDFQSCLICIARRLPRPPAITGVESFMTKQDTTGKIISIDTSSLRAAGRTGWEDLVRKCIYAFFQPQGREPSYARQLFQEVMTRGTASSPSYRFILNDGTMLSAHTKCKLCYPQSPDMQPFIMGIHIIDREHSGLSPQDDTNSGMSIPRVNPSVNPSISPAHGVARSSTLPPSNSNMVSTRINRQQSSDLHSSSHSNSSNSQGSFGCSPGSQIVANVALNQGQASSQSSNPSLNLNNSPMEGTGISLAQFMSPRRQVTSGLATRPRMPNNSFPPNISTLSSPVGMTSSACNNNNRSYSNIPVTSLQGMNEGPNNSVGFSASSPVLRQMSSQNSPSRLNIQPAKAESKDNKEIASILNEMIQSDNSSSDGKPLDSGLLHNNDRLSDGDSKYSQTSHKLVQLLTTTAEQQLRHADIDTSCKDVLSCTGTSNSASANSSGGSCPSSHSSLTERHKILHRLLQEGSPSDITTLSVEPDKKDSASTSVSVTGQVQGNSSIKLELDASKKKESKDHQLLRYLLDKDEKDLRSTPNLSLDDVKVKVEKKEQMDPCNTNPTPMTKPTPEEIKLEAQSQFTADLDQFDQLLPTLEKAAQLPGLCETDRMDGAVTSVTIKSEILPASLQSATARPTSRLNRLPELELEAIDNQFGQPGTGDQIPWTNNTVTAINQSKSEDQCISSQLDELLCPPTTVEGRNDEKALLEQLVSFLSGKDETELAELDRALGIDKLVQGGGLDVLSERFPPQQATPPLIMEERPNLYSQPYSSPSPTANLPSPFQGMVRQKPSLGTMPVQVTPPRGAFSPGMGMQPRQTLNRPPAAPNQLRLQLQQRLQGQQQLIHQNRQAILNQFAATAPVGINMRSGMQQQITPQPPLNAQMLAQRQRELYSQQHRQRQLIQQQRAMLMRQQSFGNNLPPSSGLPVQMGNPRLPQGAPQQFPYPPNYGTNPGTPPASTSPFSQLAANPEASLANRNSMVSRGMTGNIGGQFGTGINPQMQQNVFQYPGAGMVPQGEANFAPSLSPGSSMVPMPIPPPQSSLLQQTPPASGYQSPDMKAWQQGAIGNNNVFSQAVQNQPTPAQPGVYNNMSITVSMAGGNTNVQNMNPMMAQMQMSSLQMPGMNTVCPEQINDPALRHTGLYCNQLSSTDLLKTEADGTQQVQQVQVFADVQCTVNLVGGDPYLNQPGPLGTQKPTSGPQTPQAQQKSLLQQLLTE

This test has as its target Nuclear receptor coactivator 1 (Homo sapiens) (UniProt Q15788). Description: NCOA1 GAL4-fusion reporter inhibition – cell-based, luminescence, quadruplicate, confirmation (AID 588820).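 Further: 0% = DMSO wells and 100% = gossypol 36 µM treated wells.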 The note with it: HEK293 GAL4-SRC1 luciferase reporter, at 3.6 µM, hits give high values.
Take `CN(C)c1ccncc1C(=O)Nc1ccc(F)cc1F`: the inhibition was -3.76%.
Take `c1ccc2c(c1)CCN(c1nc3cc4c(cc3s1)OCCO4)C2`: the inhibition was -22.2%.
For the compound `O=C(c1ccccc1)C1CCN(C(=O)c2ccc(Cl)cc2)CC1`, the inhibition was 7.58%.
As for `COc1ccc2cc3c(N)nn(C(=O)c4cccc([N+](=O)[O-])c4)c3nc2c1`, the inhibition was 51.3% (active).
To `CC(NC(=O)COC(=O)c1cccs1)c1ccccc1` (stereo unspecified) belongs 15.5%.
Next, `COC(=O)c1cccc(NC(=O)c2ccc[n+]([O-])c2)c1`: -21.8%; `O=C(CS(=O)c1ccc(F)cc1)N1CCOCC1` (stereo unspecified): -1.56%.
Next, `N#Cc1ccc(Oc2ccc(C(F)(F)F)cc2NC(=O)c2ccc(F)cc2)cc1`: 6.71%; `CN(C(=O)COC(=O)c1ccc2[nH]c3c(c2c1)CCCC3)C1CCS(=O)(=O)C1` (stereo unspecified): -0.53%.
Consider `Cc1ccc2nc(NC(=O)CCCC(=O)O)sc2c1`, for which the inhibition is 45.4%.
To `Cc1ccc(S(=O)(=O)N2CCN(c3ncnc4sccc34)CC2)cc1C` belongs -1.32%; to `CC1(c2ccccc2)NC(=O)N(CC(=O)Nc2cc3c(cc2Br)OCCO3)C1=O` (stereo unspecified), -11.8%.
To `CCN1C(=O)c2cccc3c(S(=O)(=O)Nc4ccc(O)c(C(=O)O)c4)ccc1c23` belongs 5.84%.
Next, `CCN(CC)CCNc1nc2cc(OC)c(OC)cc2c2nc(-c3ccccc3)nn12`: 9.19%; `Cc1ccc(S(=O)(=O)NNC2=NS(=O)(=O)c3ccccc32)c(C)c1`: -17.6%; `COc1ccccc1-c1cccc(-c2nc(C(=O)N3CCCCC3)cc3c2[C@H](CCO)N(S(=O)C(C)(C)C)C3)c1` (stereo partly specified): -56.9%.
On to `Cc1ccc(S(=O)(=O)c2nc(-c3ccccc3Cl)oc2NCCCN2CCOCC2)cc1`, for which the inhibition was -13.7%.
For `COc1ccc(-c2nc(-c3ccc(NC(=O)c4ccncc4)cc3)no2)cc1OC`, the inhibition is -3.19%.
Next, `COc1cc(C)c(/C=C(\C#N)C(=O)Nc2ccc(C)cc2)cc1C(C)C`: -24%; `Cc1nn(CC(=O)N2CCN(c3cccc(C(F)(F)F)c3)CC2)c(=O)c2cccn12`: 23.4%; `COc1cc2c(cc1NC(=O)/C=C/c1cc(OC)c(OC)c(OC)c1)oc1ccccc12`: 3.29%.
To `COc1cc(C(=O)OCC(=O)NC(N)=O)cc(CN2C(=O)c3ccccc3C2=O)c1OC` belongs -10.9%.
To `NS(=O)(=O)c1ccc(N=Nc2c(O)ccc3ccccc23)cc1` belongs 7.96%; to `Cc1nnc(N2CCN(Cc3ccccc3)CC2)[nH]c1=O`, -4.97%.
In the case of `Cc1cc(C(=O)OCC(=O)N2CC(C)OC(C)C2)c(C)n1-c1ccccc1` (stereo unspecified), the inhibition was -17%.
To `COc1cccc(C(c2c(NC(=O)c3ccco3)sc(C)c2C)N2CCOCC2)c1` (stereo unspecified) belongs -6.24%.

The record behind these values is PubChem BioAssay.
